Inconclusive results are not listed. A number with no mark means an inactive call. Activity calls are given as the source filed them. Calls follow the shape of the dose curve; as a rule, active = well fitted inhibition curve with a large enough effect; inconclusive = small, poorly fitted or top-dose-only effect; inactive = no such curve, though single readings can be large or run the other way.
Biological target: Cytochrome P450 2C9 (Homo sapiens) (UniProt P11712)
Assay: qHTS Assay for Inhibitors and Substrates of Cytochrome P450 2C9 (AID 883); also: nearly all actives have a fitted effect of over 60% in size
Method in brief: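 Human CYP2C9 (10nM) with Luciferin-H at 100uM (its KM) in 25mM KPO4; compound preincubated 10 min at 37C, then NADPH regeneration for 60 min at 37C. Luciferin read by luminescence after detection reagent; normalized to 57uM sulphaphenazole as full inhibition.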
% is scaled to controls: 0 for no effect and ±100 for the full control effect; potency is read from the fitted curve at half-maximal effect.

Cytochrome P450 2C9 (Homo sapiens), sequence (P11712 whole entry, looked up): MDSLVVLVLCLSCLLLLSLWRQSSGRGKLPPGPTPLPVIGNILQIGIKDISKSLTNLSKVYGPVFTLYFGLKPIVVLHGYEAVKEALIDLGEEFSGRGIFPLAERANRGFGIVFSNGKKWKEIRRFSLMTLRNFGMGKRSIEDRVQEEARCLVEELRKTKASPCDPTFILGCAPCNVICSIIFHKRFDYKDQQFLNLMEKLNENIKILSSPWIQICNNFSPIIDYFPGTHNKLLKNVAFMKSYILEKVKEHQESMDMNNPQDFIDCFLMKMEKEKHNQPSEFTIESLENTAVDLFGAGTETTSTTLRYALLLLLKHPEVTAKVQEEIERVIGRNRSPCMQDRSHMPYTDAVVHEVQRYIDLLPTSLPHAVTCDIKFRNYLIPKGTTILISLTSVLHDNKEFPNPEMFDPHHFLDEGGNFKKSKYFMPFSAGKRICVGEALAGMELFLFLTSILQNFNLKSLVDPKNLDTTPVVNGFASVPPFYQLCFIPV

SMILES | activity change, negative = inhibition | Potency
COCCNc1ncncc1-c1c(C)noc1C | 23.1% [at 2.29 µM] | 
Cn1cc(-c2nc3cnc(N4CCNCC4)nc3n(C)c2=O)c2ccccc21 |  | 7.94 µM (active)
COCCn1c(=O)c(-c2cccc(C#N)c2)nc2cnc(Oc3ccccc3)nc21 |  | 7.94 µM (active)
CN(C)c1ccc(-c2cc(Nc3ccc(F)cc3)ncn2)cc1 | 8.7% [at 2.29 µM] | 
COc1ccc(-c2nc3cnc(N4CCOCC4)nc3n(C[C@H]3CCCO3)c2=O)cc1 |  | inactive

— PubChem BioAssay (NCATS)
